Consider 20 compounds from ChEMBL document CHEMBL3988442, “University of Dundee, Small-Polar-MMV Screening Library” (2021).

SMILES strings stand for the structures.

In this experiment the target is T1, Aspartate--tRNA(Asp/Asn) ligase (Mycobacterium tuberculosis (strain ATCC 25618 / H37Rv)) (UniProt P9WFW3).
T1 sequence (whole entry): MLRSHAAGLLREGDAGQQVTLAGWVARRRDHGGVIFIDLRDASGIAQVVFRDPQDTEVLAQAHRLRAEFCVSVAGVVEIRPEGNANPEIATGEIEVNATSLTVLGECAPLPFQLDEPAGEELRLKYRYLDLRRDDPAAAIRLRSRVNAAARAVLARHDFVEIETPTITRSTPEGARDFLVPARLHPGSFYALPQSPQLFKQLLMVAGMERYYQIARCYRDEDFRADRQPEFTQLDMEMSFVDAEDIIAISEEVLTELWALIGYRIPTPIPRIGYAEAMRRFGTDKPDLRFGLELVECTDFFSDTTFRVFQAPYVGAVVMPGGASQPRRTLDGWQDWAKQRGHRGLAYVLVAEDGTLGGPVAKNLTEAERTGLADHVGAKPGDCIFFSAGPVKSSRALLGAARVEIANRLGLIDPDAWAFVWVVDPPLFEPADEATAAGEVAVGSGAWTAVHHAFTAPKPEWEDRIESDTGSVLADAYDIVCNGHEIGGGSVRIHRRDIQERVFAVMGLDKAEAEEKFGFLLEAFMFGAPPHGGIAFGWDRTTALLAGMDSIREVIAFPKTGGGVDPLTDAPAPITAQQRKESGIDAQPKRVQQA
Put plainly: Assay for Asp RNA synthetase-1 from Mycobacterium tuberculosis. It counts as functional. Also on record: scale not given: in the data most compounds retested in dose-response had high values. The settings on record: 30 µM.
In the case of `Cn1ccnc1CN1CCCC(Cc2ccccn2)C1` (stereo not given), the Percent Effect was -2.49%.

As to `Cc1cnn(CCNCc2csc(-c3cccs3)n2)c1`, the Percent Effect was -6.55%.

On to `Cc1nc(C)c(C(=O)NCCNC(=O)Cc2cccc(F)c2)s1`, for which the Percent Effect was found to be 4.17%.

Take `CCCc1nc(CN2CCOC(CNc3cccnn3)C2)cs1` (stereo not given): the Percent Effect was 3.73%.

On to `COCCN1CC[C@H](O)[C@@H]1Cc1ccccc1`, for which the Percent Effect is -4.18%.

Turning to `Cc1n[nH]cc1CNc1ccc2c(c1)CN(C(=O)OC(C)(C)C)CC2`, the Percent Effect stood at 2.29%.

As for `CC(NC(=O)NCCCN(C)C)c1ccc2c(c1)CCC(=O)N2` (stereo not given), the Percent Effect was -3.92%.

As for `O=C(CN1CCCC1Cn1cncn1)NC(C1CC1)C1CC1` (stereo not given), the Percent Effect stood at 2.42%.

On to `CCS(=O)(=O)NC[C@]12COC[C@H]1CN(Cc1cccc(OC)c1)C2`, for which the Percent Effect came out at 0.596%.

In the case of `CN(C)S(=O)(=O)N1CCC(Oc2ccccn2)CC1`, the Percent Effect was determined as 3.02%.

On to `Cc1n[nH]c(C2CN(C(=O)c3cc(Cl)c[nH]3)CCO2)n1` (stereo not given), for which the Percent Effect was 2.37%.

On to `CNS(=O)(=O)Cc1ccc(CNc2cncc(-n3cccn3)n2)cc1`, for which the Percent Effect is -0.637%.

In the case of `Cc1cc(C(=O)NCc2ccnc(N3CCN(C)CC3)c2)c(C)s1`, the Percent Effect was -3.03%.

Take `CC(CN1CCOCC1)NC(=O)N(C)Cc1ccc(Cl)s1` (stereo not given): the Percent Effect is 1.38%.

Consider `O=C(NCc1ccco1)[C@@]12CCO[C@@H]1CCN(CCN1CCCC1)C2`, for which the Percent Effect is 1.05%.

On to `CCN1CCN(S(=O)(=O)c2ncn(C)c2Cl)CC1`, for which the Percent Effect is -2.51%.

Take `CCCc1n[nH]c(C2CN(Cc3nnc(C4CC4)o3)CCO2)n1` (stereo not given): the Percent Effect was -8.48%.

As for `CN(C)C(=O)NC[C@H]1OC[C@@H]2CCN(Cc3ccoc3)C[C@@H]21`, the Percent Effect was 1.28%.

Turning to `Cn1c(CN2CCCC2)nnc1C1CCCN(C(=O)C2CCOCC2)C1` (stereo not given), the Percent Effect came out at 2.71%.

As to `Cc1csc(N2CCN(CC(=O)Nc3nncs3)CC2C)n1` (stereo not given), the Percent Effect is -3.09%.
